Source: the supplement of paper PMC11172423
Unmarked numbers belong to inactive results.

What was measured:
[1] = system: Falciformispora senegalensis CBS197.79; experiment: growth relative to untreated control; higher = less inhibition, active = 20 or less
Summary of the method: (§1)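 Compound at 100 or 25 µM was applied for 7 days at 37 °C to hyphal fragments of M. mycetomatis MM55 or F. senegalensis CBS197.79 in 96-well plates. Fragments were suspended in colourless RPMI 1640 with L-glutamine and MOPS at 68–72% transmission at 660 nm, and viability was read with MTS (2 h, 490 nm) or resazurin (600 nm). Growth is reported as blank-corrected metabolic activity relative to the blank-corrected untreated growth control.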

[2] = system: Madurella mycetomatis MM55; experiment: as above
Summary of the method: as §1

Compound	growth ([1]; 25 µM)	growth ([1]; 100 µM)	growth ([2]; 25 µM)	growth ([2]; 100 µM)
CCN(CC)CCOc1ccc(C(O)(Cc2ccc(Cl)cc2)c2ccc(C)cc2)cc1 (stereo unspecified)	7.03% (active)	8.2% (active)	3.26% (active)	3.33% (active)
Cc1cc(Nc2cc(N)ncn2)c(=O)n2c1C(=O)NC21CCCCC1	111%	107%	85.9%	84.7%
Clc1ccc2ncc(-c3cccc(NC4CCNC4)n3)n2c1 (stereo unspecified)	92%	83.1%	78.8%	56.6%
O=S(=O)(NCC1(O)CCOc2ccccc21)c1ccccc1F (stereo unspecified)	85.9%	113%	101%	102%
CC(N)CCn1c(Nc2cc(Cl)cc(C(F)(F)F)c2)nc2cnc(NC(C)(C)C)nc21 (stereo unspecified)	19.4% (active)	12.8% (active)	6.25% (active)	5.86% (active)
Cc1cc(C)c2cc(C(=O)N[C@@H](C)c3ccccc3)[nH]c2c1	86.1%	87.5%	7.91% (active)	69.4%
Cc1ncc([N+](=O)[O-])n1CC(C)O (stereo unspecified)	93.4%	100%	120%	128%
CN(C)C(=O)COC(=O)Cc1ccc(OC(=O)c2ccc(NC(=N)N)cc2)cc1	112%	108%	77.6%	93.2%
Cn1nc(-c2cccc(CNC3CCc4ccc(O)cc43)c2)c2cnc(NC3CCCC3)nc21 (stereo unspecified)	18% (active)	21.3%	5.13% (active)	10.2% (active)
